Rows were chosen to be rich in hits. Some 4% of all compounds tested hit in one or more screens of this group.
MITF act: MITF TRPM1 promoter activation in melanoma cells. SK-MEL-5 TRPM1-promoter luciferase, 24 h; % of positive control, neutral wells = 0. activation, % at 12.5 µM. actives 0.75% (n = 300,000);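 active = mean activation of at least 80% with every replicate also reaching 80%; inconclusive = mean reaches 80% but some replicate falls short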
LMP1 NFkB inh: reduces LMP1-driven NF-kappaB luciferase signal | LMP1-induced NF-kappaB luciferase reporter cells, luminescence | inhibition, % at 12.5 µM | actives 0.69% (n = 350,000); in the data active = inhibition above about 41%; inconclusive = no clear call, values can overlap the other calls
MITF TRPM1 inh: reduces MITF-dependent TRPM1 promoter luciferase signal | SK-MEL-5 TRPM1 promoter luciferase, 24 h | inhibition, % at 12.5 µM | actives 0.83% (n = 330,000);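 active = mean inhibition across replicates of 60% or more, whatever share of single replicates reaches that level; inconclusive = some that reach 60%, reason not given; inactive = mean inhibition across replicates below 60%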
esBAF inh: blocks esBAF chromatin remodeling in mouse ES cells; Bmi1-luciferase knock-in reporter, 24 h; 100% = twice the neutral-well signal; reporter increase, % at 12.5 µM; actives 2% (n = 350,000); AID 602393; in the data active = activation above about 40%; inconclusive = no clear call, values can overlap the other calls;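 also: a rise in the Bmi1 reporter signal indicates esBAF inhibition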
Wnt act: activates Wnt/beta-catenin signaling in a reporter cell assay | activator, plate reader | activation, % at 9.35 µM | actives 1.2% (n = 300,000) | AID 743398; in the data active = activation above about 30%, passing the limit was not always enough; inconclusive = no clear call, values can overlap the other calls
C2C12 statin: protects C2C12 myotubes from simvastatin toxicity; ATP luminescence, 48 h; scaled: DMSO 0, geranylgeraniol control 100; rescue of ATP level, % at 7.49 µM; actives 0.78% (n = 330,000); AID 602340;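 active = mean ATP rescue above about 67%, or every replicate alone reaching that limit, limit read from the data, passing the limit was not always enough; inconclusive = no clear call, values can overlap the other calls; inactive = mean under the limit and some replicate under it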;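 also: myotubes were challenged with 10 µM simvastatin during compound exposure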
A number is an active result; n = inactive; u = inconclusive; x = no result given.

SMILES | MITF act | LMP1 NFkB inh | MITF TRPM1 inh | esBAF inh | Wnt act | C2C12 statin
C/C(=N\NC(=O)c1cccs1)c1ccc2ccccc2c1 | n | n | n | 52 | n | n
Cc1cccc(NC(=S)NC2CCCC2)c1 | n | n | n | x | x | x
COc1cc(C(=O)NCCOc2ccccc2C)c(Br)c(OC)c1OC | n | n | n | x | n | x
O=C(CNC(=S)N(Cc1ccccc1)Cc1cccnc1)NCCN1CCOCC1 | n | n | n | x | n | x
O=C(Nc1ccccc1F)NC1CC1 | n | n | n | u | x | n
CCC(C)NC(=O)CSc1nc(-c2cccs2)cc(C(F)(F)F)n1 (stereo not given) | n | n | n | n | x | n
CN(Cc1ccccc1)C(=O)c1[nH]cnc1C(=O)Nc1cccc(Cl)c1 | n | n | n | 45 | n | n
COc1ccc(CC(=O)OCC(=O)NCCNC(=O)COC(=O)Cc2ccc(OC)cc2)cc1 | n | n | n | x | n | x
Nc1nc2n(n1)C(c1ccc(F)cc1)CC(c1ccc(F)cc1)N2 (stereo not given) | n | n | n | n | x | n
Cc1sc2ncnc(OCc3nnc(-c4cccs4)o3)c2c1C | n | n | n | x | n | x
Nc1ccc(C(=O)N/N=C/c2sc(N3CCOCC3)nc2-c2ccccc2)cc1 | n | n | n | x | x | x
O=C(CCC1COc2ccccc2O1)Nc1ccccn1 (stereo not given) | n | n | n | n | x | 155
CN(N=Nc1ccccc1C(=O)O)C1CCCCC1 | x | n | x | n | 38 | n
O=C(N/N=C/c1ccccc1C(F)(F)F)c1ccc(O)cc1 | 85.7 | n | n | x | n | x
Cc1ccc(C(=O)CSc2nsc(C)c2C#N)cc1 | n | n | n | x | x | x
O=C(Nc1ccc(NC(=O)c2cccs2)cc1Cl)c1ccco1 | n | n | n | x | 46 | x
C#CCOCCOCCOCCNc1nc(N2CCN(C(=O)CCCCCCCCCCNC(=O)[C@H](CCCCN)n3cc(CCO)nn3)CC2)nc(N2CCN(C(=O)CCCCCCCCCCNC(=O)[C@H](CCCN=C(N)N)n3cc(C[C@@H](C)CC)nn3)CC2)n1 | n | n | 77 | n | x | n
O=C(Nc1cc(Br)ccc1O)c1cc(-c2cccs2)on1 | n | n | n | n | n | n
COc1ccc(/C(N)=C/C(=O)C(C)(C)C)cc1 | n | n | n | 58 | x | n
COc1ccc(/C(N)=N/OC(=O)CC2CCCCC2)cc1OC | n | n | n | n | n | n
C=CCn1c(O)c(N=NC(=O)CNC(=O)c2ccncc2)c2ccccc21 | n | n | n | n | n | n
CC(=O)CCCC(NS(=O)(=O)CCC(Cl)(Cl)Cl)c1ccccc1 (stereo not given) | n | n | n | n | n | n
COC(=O)C1=C(N)Oc2c(oc(CO)cc2=O)C1c1ccc(F)cc1 (stereo not given) | x | x | x | x | 40 | x
Cc1ccc(C(=O)/C=C/Nc2ccccc2C(N)=O)cc1 | n | n | n | n | 39 | n
O=C(CN1CCN(Cc2ccccc2Cl)CC1)N/N=C/c1cccs1 | x | x | x | n | n | n
SMILES | MITF act | LMP1 NFkB inh | MITF TRPM1 inh | esBAF inh | Wnt act | C2C12 statin
CC(=O)OCC1OC(n2ccc3ccccc32)C(OC(C)=O)C(OC(C)=O)C1OC(C)=O (stereo not given) | n | n | n | n | x | n
COc1ccccc1-c1nnc(Sc2nc([N+](=O)[O-])nn2C)o1 | n | 57 | n | n | x | n
O=[N+]([O-])c1cccc(/C=N/N2CCN(Cc3ccccc3)CC2)c1 | n | n | n | n | n | n
CCSc1ncc(/C=N/Nc2ccccc2)n1C | n | n | n | n | n | 92
Fc1ccc(Cn2c(-c3cscn3)nc3ccccc32)c(Cl)c1 | n | n | n | n | n | n
COCCNC(=O)C(c1ccc(C)o1)N(CC1CCCO1)C(=O)Cn1nnc2ccccc21 (stereo not given) | n | n | n | n | n | n
C[C@@H]1CN([C@@H](C)CO)C(=O)c2cc(-c3cccnc3)cnc2O[C@H]1CN(C)S(C)(=O)=O | x | x | x | n | x | x
CC1(O)C(c2ccccc2)=Nc2ccccc21 (stereo not given) | x | n | x | n | 61.4 | n
CCOC(=O)c1ccc(NC(=S)NNC(C)(C)C)cc1 | x | n | n | x | n | x
COc1ccc(C(=O)N/C(=C\c2ccc3c(c2)OCO3)C(=O)N2CCOCC2)cc1 | n | 49 | n | n | n | n
c1ccc(-c2ccc3ccccc3n2)cc1 | x | n | x | n | 47 | n
O=C(N/N=C/c1cccc2ccccc12)c1cc(C2CC2)[nH]n1 | n | 53 | n | n | n | n
Nc1nc(Cl)cc(Oc2ccc([N+](=O)[O-])cc2)n1 | x | n | n | n | n | n
Nc1ccc(-c2cc3ccccc3c(=O)o2)cc1 | n | n | 74 | n | n | n
CC(=O)c1cnc(Nc2cccc(C)c2)s1 | 92.4 | n | n | x | n | x
CCc1ccc2oc(C(=O)Nc3nonc3CC)c(C)c2c1 | 89.9 | n | n | u | n | n
COCCC(=O)N1CCCC(C(=O)c2ccc(C(F)(F)F)cc2)C1 (stereo not given) | n | 49 | n | n | n | n
CC=Cc1ccc2n(c1=O)C[C@H]1[C@H](CO)[C@@H](C(=O)NCCc3ccncc3)N(Cc3cncnc3)[C@@H]21 (mixture of isomers) | x | x | x | n | x | n
Cn1c(-c2sc3cc(C(F)(F)F)cnc3c2-c2cccnc2)n[nH]c1=S | x | n | n | n | n | 139.2
COC(=O)[C@H]1[C@H](CO)[C@H]2Cn3c(ccc(-c4ccccc4F)c3=O)[C@H]2N1C(=O)c1ccccn1 | x | x | x | n | x | n
COc1ccc(/C=C/C(=O)Oc2cccc(/C=N/NC(=O)COc3c(C)cccc3C)c2)cc1 | n | n | n | 45.2 | x | n
Cn1c(SCC(=O)Nc2ccc(NC(=O)c3ccccc3)cc2)nnc1-c1ccncc1 | n | n | n | n | n | n
Clc1ccccc1/C=C/c1nc(-c2cccnc2)no1 | 84 | n | n | n | 39 | n
CCOC(=O)C1CCCN(C(=O)c2ccc3oc(Cc4ccccc4)nc3c2)C1 (stereo not given) | n | n | n | 70 | n | n
O=S(=O)(Nc1ccc(-c2nc3cccnc3s2)cc1)c1cccs1 | x | n | x | n | n | n
SMILES | MITF act | LMP1 NFkB inh | MITF TRPM1 inh | esBAF inh | Wnt act | C2C12 statin
O=C(COc1ccc(F)cc1)Nc1nccs1 | u | n | n | n | n | n
S=c1[nH]nc(-c2ccccc2)n1C1C=CCCC1 (stereo not given) | n | n | n | n | n | n
CCc1ccc(CNC(=O)Cc2ccc(NC(=O)C3=C(C)OCCS3)cc2)cc1 | n | n | n | n | n | n
CCN=C1S/C(=C\c2cc(OCC)c(O)cc2Br)C(=O)N1CC | n | 54 | n | x | x | x
C[C@@H]1CN([C@H](C)CO)C(=O)Cc2cc(NS(=O)(=O)c3ccc(Cl)cc3)ccc2O[C@H]1CN(C)Cc1ccc(Cl)c(Cl)c1 | x | x | x | n | x | 91
CC12CN(C(=O)c3ccccc3Br)CC(C)(CN(C(=O)c3ccccc3Br)C1)C2=O | x | n | n | n | 41 | n
COc1ccc(S(=O)(=O)N(C)C[C@H]2Oc3c(NC(=O)CCC(F)(F)F)cccc3C(=O)N([C@H](C)CO)C[C@@H]2C)cc1 | n | 56 | n | n | n | n
CCn1c(=N)n(CC(=O)OC)c2ccccc21 | n | n | n | n | x | n
CCN1C(=O)CS/C1=N\S(=O)(=O)c1ccc(C)cc1 | n | n | n | n | n | n
O=c1c2ccccc2n(Cc2ccccc2F)c(=O)n1Cc1ccccc1F | x | n | n | x | x | x
C=CCn1c(O)c(N=NC(=S)Nc2ccccc2C)c2cc(S(=O)(=O)N3CCOCC3)ccc21 | n | 43 | n | n | n | n
Cc1nonc1N1CCN(Cc2cn[nH]c2-c2ccc3c(c2)OCO3)CC1 | n | n | n | n | n | n
CN(C)c1ccc(C2C3C(=O)N(c4ccc(C(=O)O)cc4)C(=O)C3ON2c2ccccc2)cc1 (stereo not given) | n | n | n | n | n | 100.9
O=C(CN(C(=O)CCC(=O)Nc1ccccn1)c1ccc2c(c1)OCCO2)NCCc1ccccc1 | n | n | n | n | n | 100

Screening results deposited in PubChem by Broad Institute.
